Compound activity as filed in PubChem BioAssay.
Cycloheximide cs = Cycloheximide Counterscreen for Small Molecule Inhibitors of Shiga Toxin. AID 2314, 2010. actives 12% (n = 300,000). cell reporter, cycloheximide protein synthesis inhibition counterscreen. max response, %; in the data active = max response mostly above about 13%, no sharp cut-off; inactive = mostly below about 14%; also: read at 38.3 µM for the half of the compounds with a filed dose; 0% is about no effect
Pf growth 96h = Primary qHTS for delayed death inhibitors of the malarial parasite plastid, 96 hour incubation. P. falciparum luciferase reporter growth, 96 h. Potency, µM (titrated, usually from 28.7 µM), inactives show at the top dose activity change, negative = inhibition, hits mostly inhibitors. actives 6.9% (n = 320,000); also: potency is read from the fitted curve at half-maximal effect; % is scaled to controls: 0 for no effect and ±100 for the full control effect
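Readout is luminescence from an integrated firefly luciferase in P. falciparum. Red cells, 2% hematocrit and 0.05% parasitemia final, were cultured with compound through two parasite generations (96 hours) at 37 C, 5% CO2.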
Shiga inhibitor = A qHTS for Small Molecule Inhibitors of Shiga Toxin | inhibition, % at 38.7 µM | Vero cells, Shiga toxin protein synthesis inhibition reporter | actives 9.2% (n = 290,000); in the data active = inhibition mostly above about 28%, no sharp cut-off; inactive = mostly below about 43%; also: 0% is about no effect
Pf growth 48h = Primary qHTS for delayed death inhibitors of the malarial parasite plastid, 48 hour incubation. P. falciparum luciferase growth in erythrocytes, 48 h. actives 5.9% (n = 310,000). Potency, µM (series often up to 28.7 µM), inactives show at the highest dose activity change, negative = inhibition, actives largely listed as inhibitors; also: potency is read from the fitted curve at half-maximal effect; % is scaled to controls: 0 for no effect and ±100 for the full control effect
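Luciferase-expressing P. falciparum in infected erythrocytes (2% hematocrit, 0.1% parasitemia final) in RPMI 1640/0.5% Albumax were exposed to compound for 48 hours at 37 C, 5% CO2; growth read as luminescence.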
* marks the source's active call; other numbers are inactive results; [ ] = another dose, or the depositor's remark. Most compounds without a hit are left out; they make up all but 21% or so of the library. Unless noted, calls follow the shape of the dose curve; as a rule, active = well fitted inhibition curve with a large enough effect; inconclusive = small, poorly fitted or top-dose-only effect, or another doubt; inactive = no such curve, though single readings can be large or run the other way.

Results for COc1ccc(NC(=O)CN2CCCCC2)c([N+](=O)[O-])c1 ?
Cycloheximide cs: 30*; Pf growth 96h: 112%; Shiga inhibitor: 56*; Pf growth 48h: 67%

What do the screens show for `C#CCN(C(=O)c1cc(COc2cccc(C(F)(F)F)c2)on1)C1CCCCC1`?
Cycloheximide cs: -1; Pf growth 96h: inconclusive; Shiga inhibitor: 2; Pf growth 48h: 6%

Results for O=C(Nc1ccc(Cl)cn1)c1cccc(OCc2ccccc2)c1 ?
Cycloheximide cs: 22*; Pf growth 96h: 131%; Shiga inhibitor: 48*; Pf growth 48h: 9%

How did c1ccc(-c2nc3nc4ccccc4nc3n2CC2CCCO2)cc1 (stereo not drawn) do in these assays?
Cycloheximide cs: 30*; Pf growth 96h: -13%; Shiga inhibitor: 30; Pf growth 48h: 15%

What do the screens show for `COc1ccc2nc(C)cc(N3CCC(C(N)=O)CC3)c2c1`?
Cycloheximide cs: -2; Pf growth 96h: -11%; Shiga inhibitor: 25; Pf growth 48h: 19%

Results for CCCn1c(=O)c(C(=O)NNS(=O)(=O)c2ccc(NC(=O)OC)cc2)c(O)c2ccccc21 ?
Cycloheximide cs: -6; Pf growth 96h: -10%; Shiga inhibitor: -12; Pf growth 48h: 0%

What do the screens show for `Cc1cc(Nc2nc(Cl)c(Cl)cc2Cl)n(-c2ccccc2)n1`?
Cycloheximide cs: -3; Pf growth 96h: -4%; Shiga inhibitor: -12; Pf growth 48h: 4%

Results for O=C(/C=C/c1ccccc1)N1CCN(c2ccccn2)CC1 ?
Cycloheximide cs: 10; Pf growth 96h: 103%; Shiga inhibitor: 15; Pf growth 48h: 17%

What do the screens show for `COC(=O)/C(C#N)=C/c1cc(C)sc1C`?
Cycloheximide cs: 1; Pf growth 96h: -3%; Shiga inhibitor: -8; Pf growth 48h: 21%

Results for Cc1ccc(-c2nc3cnccn3c2Nc2ccc3c(c2)OCO3)o1 ?
Cycloheximide cs: -3; Pf growth 96h: inconclusive; Shiga inhibitor: 12; Pf growth 48h: inconclusive

Results for C=CCn1c(=N)c(C(=O)NCCCOC)cc2c(=O)n3cc(C)ccc3nc21 ?
Cycloheximide cs: -3; Pf growth 96h: 7.4µM*; Shiga inhibitor: -4; Pf growth 48h: 13%

Results for O=C(NCc1ccc(Cl)cc1)c1ccc(Cl)cc1[N+](=O)[O-] ?
Cycloheximide cs: -3; Pf growth 96h: 88%; Shiga inhibitor: 16; Pf growth 48h: 25%

What do the screens show for `Cc1ccc(CNC(=O)CCn2cc(-c3ccc(C)cc3)nc2-c2ccncc2)cc1`?
Cycloheximide cs: -2; Pf growth 96h: 9.3µM*; Shiga inhibitor: 1; Pf growth 48h: inconclusive

Results for CN(Cc1ccccc1)C(=O)CN1CCN(C(c2ccccc2)c2ccccc2)CC1 ?
Cycloheximide cs: -2; Pf growth 96h: 10µM*; Shiga inhibitor: -13; Pf growth 48h: -33%[5.75 µM]

How did CC(C)CNC(=O)COC(=O)CCC(=O)c1ccc(F)cc1 do in these assays?
Cycloheximide cs: -2; Pf growth 96h: 48%; Shiga inhibitor: -15

Results for COC(=O)c1c(C)cc(C)n2c1nc1ccccc12 ?
Cycloheximide cs: 15; Pf growth 96h: 7.4µM*; Shiga inhibitor: -9; Pf growth 48h: 12%

Results for CC(C)(C)c1ccc(-c2conc2N)cc1 ?
Cycloheximide cs: 48*; Shiga inhibitor: 111*; Pf growth 48h: 252%

What do the screens show for `Cc1ccc(NC(=O)CCOc2ccccc2)c(C)c1`?
Cycloheximide cs: 13*; Pf growth 96h: 78%; Shiga inhibitor: 39; Pf growth 48h: -2%[0.00184 µM]

How did COc1ccc(S(=O)(=O)N2CCN(C(=O)c3oc4ccccc4c3C)CC2)cc1 do in these assays?
Cycloheximide cs: -3; Pf growth 96h: inconclusive; Shiga inhibitor: 20; Pf growth 48h: -13%

What do the screens show for `O=C(Nc1ccccc1Cl)c1ccccc1Cl`?
Cycloheximide cs: 14; Pf growth 96h: 46%; Shiga inhibitor: 8; Pf growth 48h: 28%

What do the screens show for `O=[N+]([O-])c1ccc(O)c(C=Nc2ccc3nc(-c4ccccc4)[nH]c3c2)c1`?
Cycloheximide cs: 28*; Pf growth 96h: 1.5µM*; Shiga inhibitor: 70*; Pf growth 48h: -9%
